# AmpC detergent: blocks E. coli AmpC beta-lactamase in detergent assay; AID 485294; AmpC hydrolysis of nitrocefin, absorbance 480 nm, 0.01% Triton; actives 0.041% (n = 370,000); P00811; Potency, µM (series often up to 114 µM), for the others: at the highest dose activity change, negative = inhibition, actives largely listed as inhibitors;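 also: 0% = no-compound wells and -100% = no-enzyme wells; nearly all actives have a fitted effect of over 25% in size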
# Target sequence (P00811 whole entry, looked up): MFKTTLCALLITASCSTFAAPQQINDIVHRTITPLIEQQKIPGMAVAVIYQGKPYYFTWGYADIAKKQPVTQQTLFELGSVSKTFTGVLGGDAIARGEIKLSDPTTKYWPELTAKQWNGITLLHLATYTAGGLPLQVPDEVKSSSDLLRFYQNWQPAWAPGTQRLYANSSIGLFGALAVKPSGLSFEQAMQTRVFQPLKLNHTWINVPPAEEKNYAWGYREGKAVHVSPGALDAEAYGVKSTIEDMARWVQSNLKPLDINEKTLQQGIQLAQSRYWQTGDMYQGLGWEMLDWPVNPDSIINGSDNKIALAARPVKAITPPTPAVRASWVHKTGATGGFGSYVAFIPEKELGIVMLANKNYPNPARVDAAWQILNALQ
#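 20 mM phosphate pH 7.0 + 0.01% (detergent screen) or 0.0001% Triton X-100; 5.3 nM AmpC reagent; cpd preinc 15 min RT; nitrocefin (800 uM stock) to start; A480 q20 s × 4 min; Activity was normalised to no-enzyme and no-compound control wells.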
# Pf growth 48h: inhibits P. falciparum growth in the first generation, 48 h; AID 504832; P. falciparum luciferase growth in erythrocytes, 48 h; actives 5.9% (n = 310,000); Potency, µM (doses to about 28.7 µM), without a hit: at the highest dose activity change, negative = inhibition, actives largely listed as inhibitors
#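 Luciferase-expressing P. falciparum in infected erythrocytes (2% hematocrit, 0.1% parasitemia final) in RPMI 1640/0.5% Albumax were exposed to compound for 48 hours at 37 C, 5% CO2; growth read as luminescence.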
# Pf growth 96h: P. falciparum growth inhibition at 96 hours; P. falciparum luciferase reporter growth, 96 h; Potency, µM (titrated, usually from 28.7 µM), for inactives: at the top dose activity change, negative = inhibition, usual class: inhibitors; actives 6.9% (n = 320,000); AID 504834
#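 Parasite growth measured via integrated firefly luciferase reporter in P. falciparum. Infected erythrocytes at 2% hematocrit, 0.05% parasitemia final were treated 96 hours at 37 C under 5% CO2, and luminescence was read.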
# AMA1 RON2 block: AMA1-RON2 (P. falciparum) interaction inhibition; AlphaScreen AMA1-biotinylated RON2 peptide binding; Potency, µM (top dose mostly 58.2 µM), inactives show at the highest dose activity change, negative = inhibition, hits mostly inhibitors; actives 0.2% (n = 360,000); AID 720542;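 also: 0% = vehicle wells and -100% = peptide control; nearly all actives have a fitted effect of over 45% in size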
#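 AMA1 (3D7) with his tag at 25 nM final met compounds first, then biotinylated RON2 peptide at 25 nM; detection used donor plus acceptor beads, 10 µg/mL apiece, read by AlphaScreen after 30 min at room temperature.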
# HCV inh: blocks hepatitis C virus. Huh7.5.1 HCVcc-Cre infection, luciferase reporter, 44 h. Potency, µM (top dose mostly 41.8 µM), for the others: top-dose activity change, negative = inhibition, hits mostly inhibitors. actives 3.4% (n = 340,000). AID 651820
#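 Infectious HCV cell culture screen: compound-treated cells (1,000/well, pre-plated 4 h) are infected with HCVcc-Cre at roughly 0.5 moi and grown 44 h. Infection is quantified by luciferase signal after 15 min substrate incubation at room temperature.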
# AmpC no deterg: AmpC beta-lactamase inhibition without detergent | P00811 | AmpC nitrocefin hydrolysis, absorbance 480 nm, 0.0001% Triton | Potency, µM (series often up to 57.1 µM), for inactives: top-dose activity change, negative = inhibition, actives largely listed as inhibitors | actives 0.52% (n = 330,000);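 also: plate controls were no compound for no effect and no enzyme for full effect; nearly all actives have a fitted effect of over 20% in size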
#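 20 mM phosphate pH 7.0 + 0.01% (detergent screen) or 0.0001% Triton X-100; 5.3 nM AmpC reagent; cpd preinc 15 min RT; nitrocefin (800 uM stock) to start; A480 q20 s × 4 min; Activity was normalised to no-enzyme and no-compound control wells.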
# Numbers without * were called inactive; i = inactive; u = inconclusive; x = no result shown; [ ] = another dose, or the depositor's remark. In the library only some 11% were active in any assay of this set; here they are far more common. Calls follow the shape of the dose curve; as a rule, active = well fitted curve in the direction sought with a large enough effect; inconclusive = small, poorly fitted or top-dose-only effect, or another doubt; inactive = no such curve, though single readings can be large; an effect the other way counts as inactive or inconclusive. Unless noted, % is scaled to controls: 0 for no effect and ±100 for the full control effect; potency is read from the fitted curve at half-maximal effect.
SMILES,AmpC detergent,Pf growth 48h,Pf growth 96h,AMA1 RON2 block,HCV inh,AmpC no deterg
CC(C)CCNC(=O)c1cc(-c2cccnc2)nc2ccc(S(=O)(=O)N3CCC(C)CC3)cc12,3%,x,x,x,x,x
CCN(CC)C(=O)Oc1ccccc1NC(C)=O,u,8%,9.3µM*,-6%,3%,-19%
Fc1ccccc1-n1ncc2c1ncn1nc(COc3ccc(Cl)cc3)nc21,15%,x,x,x,x,x
O=c1c2ccccc2c(-c2ccc(O)cc2)nn1-c1cccc(C(F)(F)F)c1,2%,9.3µM*,u,-2%,u,18µM*
O=C(Nc1ccc(C(=O)N2CCC(O)(c3ccc(Cl)c(C(F)(F)F)c3)CC2)cc1)c1ccc(Br)o1,1%,u,13µM*,-22%,-23%,31%
Cn1c(C(=O)N2CCCC2)cc2c(=O)n(C)c3ccccc3c21,-7%,x,-21%,-2%,10%,-3%
CCOc1ccc(NS(=O)(=O)c2csc(C(N)=O)c2)cc1,-5%,1.9µM*,1%,6%,-10%,-7%
Cc1cccc(-c2noc(CN(C(C)C)S(=O)(=O)c3ccc(Br)cc3)n2)c1,-2%,x,x,x,x,x
CN(Cc1ccc2c(c1)OCCO2)C(=O)CN1C(=O)NC2(CCCCC2)C1=O,4%,8%,8%,-8%,4%,8%
O=C1CC(c2nc3ccccc3[nH]2)CN1c1cccc(Cl)c1 (centres undefined),12%,x,x,x,x,x
COc1ccc(/C=C2\CCCc3c2nc2ccccc2c3C(=O)OCC(=O)c2c(N)n(C)c(=O)n(C)c2=O)cc1,-1%,u,4.1µM*,x,-22%,-23%
Cc1ccc(-c2noc(CN(C3CCCCC3)S(=O)(=O)c3ccc(C)cc3)n2)cc1,7%,x,x,x,x,x
O=C(NCc1ccc(Cl)cc1)c1ccc2c(Cl)c3c(nc2c1)CCCC3,-5%,x,x,x,x,x
COc1ccc(/C=N/Nc2ncnc3scc(-c4ccccc4)c23)cc1OC,u,x,10µM*,45%,u,147%
CCOc1ccc2ccccc2c1CNCCN1CCOCC1,-9%,13µM*,5.2µM*,13%,-5%,-16%
CCOc1ccc2oc(=O)cc(CN3CCN(c4cc(C)ccc4C)CC3)c2c1,-4%,x,x,x,x,x
COc1cc(/C=N/NC(=O)C(Cc2c[nH]c3ccccc23)NC(=O)OCc2ccccc2)cc([N+](=O)[O-])c1O (centres undefined),-6%,-4%,2%,1%,-5%,10µM*
CCc1ccc2c(c1)C1(NN=C(c3cccc4ccccc34)S1)C(=O)N2 (centres undefined),-2%,2.9µM*,-21%,x,u,-59%
Cc1ccc(-c2nc(S(=O)(=O)c3ccc(F)cc3)c(SCC(=O)NCC3CCCO3)o2)cc1 (centres undefined),-3%,8%,0%,3%,2%,2%
CCc1ccccc1NC(=O)c1cc(S(=O)(=O)N(CC)c2ccccc2)ccc1F,-4%,x,x,x,x,x
C/C(=N\Nc1nc(-c2ccc(C)cc2C)cs1)c1cc2ccccc2oc1=O,u,-10%,u,43%,8%,20µM*
Cc1ccc(Cl)cc1NC(=O)Nc1cccs1,0%,u,5%,-1%,1%,14µM*
O=C1c2ccccc2-c2n[nH]c(=O)c3ccc(N4CCCCC4)c1c23,-1%,-24%,-16%,-18%,11µM*,-32%
CCc1ccc(S(=O)(=O)Nc2cc(SCC(=O)O)c(O)c3ccccc23)cc1,u,7.4µM*,u,u,u,-34%
COc1cc2c(cc1OC)CN(C1CCCN(Cc3cccc(C(C)=O)c3)C1)CC2 (centres undefined),x,x,x,7%,3%,x
SMILES,AmpC detergent,Pf growth 48h,Pf growth 96h,AMA1 RON2 block,HCV inh,AmpC no deterg
Cc1ccc(SCc2cc(=O)n3ccsc3n2)c(C)c1,-2%,23%,i,x,-14%,-15%
COc1ccc(NC(=O)NCc2cccn2Cc2ccc(F)cc2)cc1OC,17%,x,x,x,x,x
O=C(CSc1ccccc1)NN1C(=O)c2ccccc2C1=O,-6%,1%,9.3µM*,-2%,-4%,-33%
CC(Sc1nnc(-c2ccccc2)c(-c2ccccc2)n1)C(=O)N1CCc2ccccc21 (centres undefined),0%,-27%,7.4µM*,-30%,u,-21%
COc1ccc(CCNC(=O)CN(C)S(=O)(=O)c2ccc(Br)s2)cc1OC,0%,-5%,1.9µM*,11%,-9%,26%
Cc1ccc(OCC(O)CNC2CCCC2)c(C)c1 (centres undefined),u,u,13µM*,-3%,-27%,-25%
CCOC(=O)Cn1c(=O)oc2cc(S(=O)(=O)N3CCn4c3nc3ccccc34)ccc21,-11%,-11%,15µM*,-10%,0%,22µM*
C[C@@]12CCC=C[C@H]1[C@H](c1ccc3ccccc3c1/C=C/c1ccccc1)N(Cc1ccccc1)C2=O,1%,u,u,0%,34%[8.37 µM],-30%
COc1ccc(C2CC(c3cccs3)=NN2C(=O)CSc2nnnn2C)cc1OC (centres undefined),2%,u,12µM*,-5%,-16%,82%
COc1ccc(-c2ccc(CCC(=O)O)n2-c2ccc(Cl)cc2C)cc1,11%,x,x,x,x,x
Cc1ccc(OCCCCn2cnc3ccccc32)cc1,-8%,30%,-1%,11%,u,14%
Cc1ccc2oc(C(=O)Nc3sc4c(c3C(=O)NCc3ccccc3)CCCC4)cc(=O)c2c1,2%,x,x,x,x,x
O=C(Nc1ccccc1-c1nnn(CC(=O)N2CCCc3ccccc32)n1)c1ccc(Cl)cc1,-2%,u,12µM*,19%,7%,-20%
Cc1[nH]c2ccccc2c1SCc1nnc(SCc2ccc(Cl)cc2)n1C,1%,15µM*,u,-9%,11µM*,2%
O=C(Nc1nc(-c2ccccc2)cs1)C1CCCN(S(=O)(=O)c2cccc([N+](=O)[O-])c2)C1 (centres undefined),u,x,u,-19%,-29%,-46%
COc1ccccc1N1CCN(C2CCN(S(=O)(=O)c3ccc4ccccc4c3)CC2)CC1,6%,13µM*,u,-11%,14µM*,-5%
O=C(NCCc1ccc(Cl)cc1)C1CCN(C(=O)c2sccc2-n2cccc2)CC1,u,x,29%,-4%,8.9µM*,94%
CCOc1ccc(C2C(C(=O)Nc3ccccc3)=C(C)Nc3nc(-c4ccccc4Cl)nn32)cc1OC (centres undefined),5%,x,x,x,x,x
Cc1cccc(-n2c(SCC(=O)NCc3ccco3)nnc2-c2ccco2)c1,-3%,u,5.2µM*,-4%,13%,-10%

# Screens: PubChem, National Center for Advancing Translational Sciences (NCATS)
